Source: PubChem BioAssay (several laboratories)
Hits are enriched below; roughly 1.3% of the tested compounds scored in any of these assays.
NPR1 activator – GC-A (human) enzyme activation; P16066; HEK293 GC-A cells, cGMP TR-FRET, EC30 ANP; 0% at EC30 ANP, 100% saturating ANP; activation, % at 10 µM; actives 0.14% (n = 370,000); in the data active means activation above about 40%
ADAM17 inh – ADAM17 inhibition, QFRET primary screen. P78536. recombinant ADAM17, EDANS/DABCYL FRET peptide cleavage. inhibition, % at 6.95 µM. actives 0.83% (n = 370,000). AID 720648;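 active means inhibition above the mean of compounds lying between control limits plus 3 SD, set per campaign, cut at about 8.5% in these data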;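 further: 0% = DMSO-only wells as the low control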
Target sequence (P78536 215-824 limits assumed): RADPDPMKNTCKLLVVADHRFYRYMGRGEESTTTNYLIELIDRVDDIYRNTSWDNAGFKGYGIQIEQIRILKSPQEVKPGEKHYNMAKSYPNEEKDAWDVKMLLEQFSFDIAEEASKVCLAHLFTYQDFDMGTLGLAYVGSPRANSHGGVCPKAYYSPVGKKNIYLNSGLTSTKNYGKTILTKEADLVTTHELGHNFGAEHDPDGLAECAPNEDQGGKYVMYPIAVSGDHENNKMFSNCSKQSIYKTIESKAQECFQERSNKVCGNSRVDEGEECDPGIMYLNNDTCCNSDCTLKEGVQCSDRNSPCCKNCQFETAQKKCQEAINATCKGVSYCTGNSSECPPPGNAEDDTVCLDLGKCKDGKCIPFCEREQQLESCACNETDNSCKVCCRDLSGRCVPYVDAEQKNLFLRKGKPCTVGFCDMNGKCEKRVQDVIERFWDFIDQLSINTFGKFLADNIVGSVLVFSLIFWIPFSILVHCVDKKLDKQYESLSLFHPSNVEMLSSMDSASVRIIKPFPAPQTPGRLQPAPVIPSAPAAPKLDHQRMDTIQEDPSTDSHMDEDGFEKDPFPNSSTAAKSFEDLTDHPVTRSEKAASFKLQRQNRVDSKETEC
GC-B act – GC-B (human) receptor activation; HEK293-GC-B cells, CNP EC30, cGMP TR-FRET; 0% at EC30 CNP, 100% saturating CNP; activation, % at 10 µM; actives 0.11% (n = 370,000);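 active means activation at 10 µM reaching about 35% in either raw or pattern-adjusted values, limit read from the data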
ADAM10 inh – ADAM10 inhibition, QFRET primary screen | O14672 | recombinant ADAM10, EDANS/DABCYL FRET peptide cleavage, 3 h | inhibition, % at 7 µM | actives 0.62% (n = 370,000);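 active means inhibition above a per-campaign cutoff equal to the mean of compounds falling between control-based bounds plus 3 SD, cut at about 20% in these data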;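 further: 0% = DMSO wells while the 100% control is not disclosed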
ADAM10 ctr – counter-screen for ADAM17 exosite inhibitors: inhibitors of human ADAM10 | shares compounds with ADAM17 inh | recombinant ADAM10, EDANS/DABCYL FRET peptide cleavage, 3 h | inhibition, % at 6.95 µM | actives 47% (n = 2,900);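 active means mean inhibition over the triplicate runs exceeds the activity threshold set in the earlier primary screen, cut at about 20% in these data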;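 further: 0% = DMSO wells and 100% = marimastat wells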
ADAM17 confirm – human ADAM17 inhibition, confirmation | recombinant ADAM17, EDANS/DABCYL QFRET peptide cleavage | actives 65% (n = 2,900) | shares compounds with ADAM17 inh | inhibition, % at 6.95 µM;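 active means mean inhibition across replicates above the hit cutoff set in the primary screen, cut at about 8.5% in these data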;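 further: 0% = DMSO wells and 100% = marimastat wells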
An asterisk follows results filed as active; . = not tested or not shown.

SMILES	NPR1 activator	ADAM17 inh	GC-B act	ADAM10 inh	ADAM10 ctr	ADAM17 confirm
CCc1noc2cc(-c3ccccc3)n(C)c(=O)c12	3	0	-1	5	.	.
COc1ccc(NS(=O)(=O)c2ccc(OC)c(NC(=O)CCC3CCCC3)c2)cc1	-3	12*	5	18	20	12*
Cc1nnc(SCC(=O)Nc2cccc(Cl)c2)n1CC1CCCO1 (centres undefined)	-1	0	4	9	.	.
C[C@H]1CN(c2ccc(Br)cc2)C(=O)[C@@H]1CC(=O)Nc1ccccc1	4	11*	-4	9	7	6
S=C(NCc1ccccc1)NCc1cccc(Cl)c1	1	1	5	10	.	.
O=C(c1ccncc1)N(c1ccc2oc3c(c2c1)CCCC3)S(=O)(=O)c1ccc(F)cc1	3	8.8*	0	17	9	7
Cc1ccc(NC(=O)c2ccc3c(c2)OCCO3)cc1S(=O)(=O)Nc1cccc(Cl)c1	-4	9.8*	-2	16	21*	11*
COc1ccc([N+](=O)[O-])cc1NC(=O)CSc1ccc2ccccc2c1	-2	9.6*	-3	10	21*	8
Cc1ccccc1NC(=O)Cc1nc(COC(=O)c2ccc(Cl)nc2)cs1	-3	8.7*	2	-10	7	5
CCn1c(SCC(=O)Nc2ccc(NC(=O)c3ccco3)cc2)nnc1-c1cccs1	-5	8.8*	0	9	10	4
CCOC(=O)C1=C(COC(=O)c2cc(S(=O)(=O)N(C)C)ccc2C)NC(=O)NC1C (centres undefined)	-3	0	2	-4	.	.
COc1ccc(CNC(=O)C2CCN(C(=O)[C@@H](CC(C)C)NC(=O)OC(C)(C)C)CC2)cc1	4	8.6*	-4	2	-7	-3
CCC(CC)C(=O)Nc1c(C(=O)N2CCN(c3ccccc3)CC2)oc2ccccc12	-1	9.3*	11	-6	3	4
O=C1NC[C@@H](CCCCN2C[C@H](Cc3ccc(O)cc3)N(CCc3ccccc3)C(=O)C2=O)N(CCc2ccccc2)C1=O	1	-2	0	-15	.	.
COc1ccc(NC(=O)C(c2ccc(OC)cc2)N(C)C(=O)Cc2cccs2)cc1 (centres undefined)	1	-2	4	1	.	.
COc1cc(C)c(C)cc1S(=O)(=O)N1CCN(Cc2ccc3c(c2)OCO3)CC1	0	8.8*	3	8	23*	9.3*
C/C(CC(=O)Nc1ccc(Br)cc1)=N\NC(=O)c1cccc(O)c1	-5	10.0*	0	5	0	2
O=C(COC(=O)CNC(=O)C1CCCCC1)Nc1ccccc1Cl	1	-4	0	-1	.	.
Cc1nc2c(OCc3cc(Cl)cc(Cl)c3)cccn2c1N(C)C(=O)CCC1CCCC1	-6	11*	-1	8	12	10*
CCOC1=C2[C@@H](CN(S(=O)(=O)c3ccc(C)cc3)[C@H]2c2cccc3ccccc23)[C@H]2C(=O)N(CC)C(=O)[C@H]2C1	4	0	-1	-3	.	.
COC(=O)[C@]12C[C@H](CC(=O)NCc3ccc(C)o3)C(=O)N(Cc3cccc4ccccc34)C1=C[C@H](C(C)C)O[C@@H]2C1CC1	-9	11*	-4	19	9	8.9*
CCOc1ccccc1CNS(=O)(=O)c1cc(-c2cc(C)no2)ccc1OC	0	2	2	14	.	.
CCn1c(SCC(=O)Nc2ncc(C(F)(F)F)cc2Cl)nnc1-c1cccc(C)c1	-2	10.0*	0	4	1	2
CCOC(=O)[C@]12CCCCC/C=C\1N(Cc1ccc(OC)cc1)C(=O)[C@H]2CC(=O)N1CCCCC1	-3	0	4	5	.	.
CN(CCO)C(=O)c1nc[nH]c1C(=O)N1CCN(C(=O)OC(C)(C)C)CC1	2	-2	1	-5	.	.
CC(C)OCCCNC(=O)CN1C(=O)CSc2ccc(S(=O)(=O)N3CCOCC3)cc21	3	-4	1	-6	.	.
O=C(NNC(=S)NCc1ccccc1)c1cccc([N+](=O)[O-])c1	-1	13*	6	16	12	8
